Sampled rows, rich in hits. Any-hit rate of the full collection: about 4.1%.
hgDAF12 agonist – hgDAF-12 agonism, primary luciferase screen; HEK293 GAL4-hgDAF12 UAS-luciferase reporter, agonist luminescence; normalized to butyrate control; activation, % at 6.8 µM; actives 1.8% (n = 370,000);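 active = activation above a cutoff set at the mean of all screened compounds plus 3 SD, cut at about 10% in these data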;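 note: 0% = DMSO wells and 100% = sodium butyrate wells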
ssDAF12 agonist – activates DAF-12 receptor from parasite S. stercoralis; HEK293 ssDAF-12/GRIP1 lit1-tk-luc reporter, luminescence; % of 3 µM dafachronic acid response; activation, % at 6.8 µM; actives 1% (n = 370,000); AID 652126;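 active = activation above the mean over all tested compounds plus 3 SD, cut at about 0.9% in these data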;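 note: 0% = DMSO-only wells and 100% = 3 µM delta7-dafachronic acid wells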
DAX1 inh-1 – inhibitors of human orphan nuclear receptor DAX1 (NR0B1); actives 0.99% (n = 340,000); HEK293 Gal4-DAX1 luciferase reporter, luminescence; inhibition, % at 6.75 µM; AID 504766;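 active = inhibition above the mean over all tested compounds plus 3 SD, cut at about 4.2% in these data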;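 note: 0% = DAX1-transfected cells with DMSO and 100% = empty-vector control cells with DMSO; inhibition shows as a rise in luminescence from relieved DAX1 repression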
Target sequence (P51843 207-470 limits assumed): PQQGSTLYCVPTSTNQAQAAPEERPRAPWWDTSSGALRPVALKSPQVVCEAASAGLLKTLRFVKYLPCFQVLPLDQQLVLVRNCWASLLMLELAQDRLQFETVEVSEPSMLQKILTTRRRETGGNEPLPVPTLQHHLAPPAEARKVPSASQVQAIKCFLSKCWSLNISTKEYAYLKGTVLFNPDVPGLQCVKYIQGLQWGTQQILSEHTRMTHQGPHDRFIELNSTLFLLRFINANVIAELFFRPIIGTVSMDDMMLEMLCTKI
DAX1 inh-2 – DAX1 (NR0B1) inhibition, primary screen | HEK293T StAR-luciferase reporter, SF-1/DAX-1 repression relief | inhibition, % at 6.8 µM | actives 1.1% (n = 370,000);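 active = inhibition above the mean over all tested compounds plus 3 SD, cut at about 3.6% in these data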;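 note: 0% = DAX-1 cells with DMSO and 100% = cells lacking DAX-1 with DMSO; higher inhibition means more luminescence from relief of DAX-1 repression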
hcDAF12 agonist – activates DAF-12 receptor from parasite H. contortus. HEK293 hcDAF-12 lit1-tk-luc reporter, luminescence; 0% DMSO, 100% Δ7-dafachronic acid. activation, % at 6.8 µM. actives 1.4% (n = 370,000). AID 652067;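 active = activation above the mean of all tested compounds plus 3 SD, cut at about 5.5% in these data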;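 note: 100% = response to 3 µM Δ7-dafachronic acid high control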
* marks the source's active call; other numbers are inactive results; . = no result shown.

SMILES	hgDAF12 agonist	ssDAF12 agonist	DAX1 inh-1	DAX1 inh-2	hcDAF12 agonist
CC(=O)c1ccc(NC(=O)CSc2nc(N)c3cc4c(nc3n2)CCCC4)cc1	4	-2	-1	0	1
ClC1(Cl)CC1CSc1nc2ccccc2[nH]1 (centres undefined)	12*	-1	0	3	-1
S=C(NCCc1ccccn1)Nc1ccccc1Cl	-2	-2	0	0	-2
O=C(CCNC(=O)c1ccc([N+](=O)[O-])cc1)NCCC1=CCCCC1	-1	0	0	0	-1
CCCn1c(=N)n(CC(=O)c2cccs2)c2ccccc21	-3	-1	-1	0	-4
O=C1c2ccccc2C(c2nnnn2-c2ccc3c(c2)OCCO3)N1CCc1ccccc1F (centres undefined)	-1	-1	.	4.4*	-1
Cc1cccc(NC(=O)c2cc3ccccc3oc2=O)c1	11*	0	4.3*	1	4
Cc1ncoc1C(=O)Nc1ncc([N+](=O)[O-])s1	12*	-1	0	3	3
COc1ccc(NC(=O)CN(C)C(=O)CNC(=O)c2ccc3ccccc3c2)cc1	9	1	4.2*	3	3
COC(=O)C1=C(C)N(C)C(=NCC2CC2)NC1c1cccc(F)c1 (centres undefined)	0	0	.	2	1
COc1ccc(NC(=O)N2CCCc3ccccc32)cc1	6	-1	1	1	4
COc1cc(C)ccc1OCc1cc(C(=O)NC(C)Cn2cncn2)no1 (centres undefined)	11*	1	2	2	4
COc1ccc(Oc2cccc3c2S(=O)(=O)N(C2CC2)C[C@@H](COCc2ccccc2)O3)cc1	-2	-2	.	-1	-2
Cc1cc(C)n(CCC(=O)Nc2cccc(F)c2)n1	0	-1	1	0	-2
COCCCNc1nc2c(-c3ccc(Cl)cc3)nnn2c2ccccc12	-1	-1	0	1	3
C#CCSc1nnc(-c2ccc(OC)cc2)o1	11*	0	4.5*	2	3
O=c1oc(-c2ccc(O)c(O)c2)cc2cccc(O)c12	6	2.6*	4	2	6.9*
FC(F)(F)Oc1ccc(Nc2nc3ccccc3o2)cc1	9	0	3	1	5.7*
CC(C)Oc1cccc(-c2n[nH]c(=S)n2N=Cc2ccc(OCc3ccccc3)cc2)c1	5	-1	.	1	1
COc1ccc(Nc2nccc3c2nnn3C)cc1	7	0	3	4.2*	4
OC[C@@H]1CN(Cc2ccncc2)C[C@H](n2cnc3c(N4CCOCC4)ncnc32)O1	-1	-1	.	0	-1
COc1ccc(Cl)cc1NC(=O)c1cc(-c2ccccc2)on1	1	-1	3	0	5
CC(=O)Nc1ccc(NC(=O)c2ccc(-c3ccccc3Cl)o2)cc1	3	-1	0	1	-1
CC(C)c1ccc(C(=O)Nc2cccnc2)cc1	10*	0	1	2	4
CC(C)CC[n+]1ccn(-c2nc3ccccc3nc2[N-]S(=O)(=O)c2ccc(Cl)cc2)c1	0	-2	5.3*	1	-1
SMILES	hgDAF12 agonist	ssDAF12 agonist	DAX1 inh-1	DAX1 inh-2	hcDAF12 agonist
COc1ccc(NC(=O)c2cc(C3CC3)on2)c(OC)c1	6	1.1*	1	2	5
COc1ccc(OC)c(CC(NC(C)=O)C(=O)NC2CCN(S(=O)(=O)c3ccc(NC(C)=O)cc3)CC2)c1 (centres undefined)	2	0	1	0	-2
O=C(COc1ccccc1)NCC(=O)N/N=C/c1ccc(O)cc1O	-1	0	7.1*	-1	2
CCOc1ccc(N(CC(=O)NC(C)(C)C)S(=O)(=O)c2c(C)noc2C)cc1	1	-1	6.8*	0	0
CN(c1ccccc1)S(=O)(=O)c1ccc(Cl)c(C(=O)Nc2ccccc2N2CCOCC2)c1	5	-1	-4	0	-1
CCOC(=O)N1CCC(N2C(=O)c3ccccc3C2Nc2ccc3c(C)cc(=O)oc3c2)CC1 (centres undefined)	-2	-1	5.4*	1	4
COc1cccc(C(=O)O/N=C(\N)c2ccc([N+](=O)[O-])cc2)c1	-2	-1	-1	0	-2
CCCN(C)C1CN(Cc2cn(Cc3ccc(C)cc3)nn2)S(=O)(=O)C1 (centres undefined)	-1	-1	.	0	0
O=c1[nH]c2ccccc2n1C1CCCCC1	0	-2	6.1*	0	-1
C[C@H]1CN([C@@H](C)CO)C(=O)CCCn2cc(nn2)CO[C@@H]1CN(C)C(=O)Cc1ccccc1	0	-1	0	-1	0
CCOC(=O)c1sc(NC(=O)c2ccco2)nc1C	-1	-1	1	1	2
Cc1ccc(NCCC(=O)c2cccs2)cc1Cl	12*	0	1	1	4
Cc1ccccc1CN1CCCCC(NC(=O)C2CCC2)C1=O (centres undefined)	-1	1.9*	.	0	1
Cc1cc(OCC(=O)NC(C)(C)C)ccc1Cl	12*	-1	0	1	1
CC(C)Cn1c2c(c(=O)[nH]c1=O)C(NS(=O)(=O)c1ccc(Cl)cc1)(C(F)(F)F)C(=O)N2 (centres undefined)	-2	-1	4.3*	0	2
Cc1cc(OCCN2CCOCC2)ccc1Cl	12*	0	2	0	5
CCC1CCCCN1CC(=O)c1c(C)[nH]c2cc(C)ccc12 (centres undefined)	0	-1	4	0	5.8*
CCOc1cccc2sc(N(CCN(CC)CC)C(=O)c3ccc(S(=O)(=O)N4CCCCC4)cc3)nc12	0	2.0*	-1	0	0
Cc1cc(O)cc(=O)n1-c1cccc(Br)c1	-3	-1	.	0	0
Cc1nc(N)[nH]c(=O)c1CCCNc1ccc(CCC2(CCl)OCCO2)cc1	13*	-1	1	0	2
Cc1ccccc1Cn1c(=O)n(-c2ccccc2)c(=O)c2ccc(C(=O)NCc3ccco3)cc21	1	-1	4.6*	0	1
COc1cccc(CNC(=O)CCNS(=O)(=O)c2cccc3nsnc23)c1	1	-1	8.6*	0	0
CC(C)Cn1c(=O)cc(N2CCN(c3cccc(C(F)(F)F)c3)CC2)[nH]c1=O	4	0	.	.	0
O=C(Nc1ncc([N+](=O)[O-])s1)c1ccccc1Br	6	0	1	0	3
Cc1cc(NC(=O)CCC(=O)N(CC(=O)NC2CCCC2)c2ccc(Cl)cc2)no1	-2	-1	2	0	3

Compound activity (PubChem BioAssay)
